Measurements taken from PubChem BioAssay (NCI).
The panel holds about 83,000 compounds, 20% with a hit somewhere; the sample as a whole holds those more often.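 Note: values are percent growth. 100 is the growth of untreated cells, values between 100 and 0 indicate rising inhibition; between -100 and 0 indicates cell death.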 The source made the active and inactive calls. The calls were made as follows: active = growth percent below 10; inactive = the rest.

These compounds were tested on HOP-92 NSCLC (assay: NCI-60 one-dose screen, 48 h (100 = growth as untreated, 0 = no growth, -100 = all killed)). Settings: 10 µM unless noted.

SMILES	growth
CCN1CCN(C(=O)[C@]23CCC(C)(C)C[C@@H]2C2=CC[C@@H]4[C@@]5(C)C/C(=C/c6ccncc6)C(=O)C(C)(C)[C@@H]5CC[C@@]4(C)[C@]2(C)CC3)CC1	-11% (active)
COc1ccc(/C=C(\C#N)c2cc3ccccc3n2S(C)(=O)=O)cc1	86.5% (inactive)
Cc1ccc(S(=O)(=O)Nc2ccc(-c3cc(-c4cccc(F)c4)c(C#N)c(=O)[nH]3)cc2)cc1	72.9% (inactive)
N#CC1=C(N)Oc2c(c(N)nn2-c2ccccc2)C1c1ccc(Cl)cc1 (centres undefined)	92.7% (inactive)
C=C(C)[C@@H]1CC[C@]2(CN)CC[C@]3(C)[C@H](CC[C@@H]4[C@@]5(C)CCC(=O)NC(C)(C)[C@@H]5CC[C@]43C)[C@@H]12	54.6% (inactive)
CC1(C)[C@@H](O)CC[C@]2(C)[C@H]3CC[C@@H]4[C@H]5[C@H](C(=O)/C=C/c6ccc(C(F)(F)F)cc6)CC[C@]5(CO)CC[C@@]4(C)[C@]3(C)CC[C@@H]12	66% (inactive)

Each compound was assayed on NCI-H522 lung in the same assay as above. Settings: 10 µM unless noted.

SMILES	growth
N#CC1=C(N)Oc2c(c(N)nn2-c2ccccc2)C1c1ccc(Cl)cc1Cl (centres undefined)	90.5% (inactive)
C=C(C)[C@@H]1CC[C@]2(C=O)CC[C@]3(C)[C@H](CC[C@@H]4[C@@]5(C)C/C(=C/c6cccnc6)C(=O)C(C)(C)[C@@H]5CC[C@]43C)[C@@H]12	72% (inactive)
C=C(C)[C@@H]1CC[C@]2(C(=O)N3CCN(CC)CC3)CC[C@]3(C)[C@H](CC[C@@H]4[C@@](C)(CCC(=O)N5CCN(CC)CC5)[C@H](C(=C)C)CC[C@]43C)[C@@H]12	77.9% (inactive)
CCN1CCN(C(=O)[C@]23CCC(C)(C)C[C@H]2C2=CC[C@@H]4[C@@]5(C)CC/C(=N/O)C(C)(C)[C@@H]5CC[C@@]4(C)[C@]2(C)CC3)CC1	45.2% (inactive)
N#CC1=C(N)Oc2c(sc3c(F)cccc23)C1c1ccc(Cl)cc1 (centres undefined)	6.14% (active)
O=C1c2cccc3cccc(c23)C(=O)N1CC#Cc1ccc2c3c(cccc13)C(=O)N(CCN1CCNCC1)C2=O	99.8% (inactive)
C=C(C)[C@@H]1CC[C@]2(/C=N/Nc3ccncc3)CC[C@]3(C)[C@H](CC[C@@H]4[C@@]5(C)CCCNC(C)(C)[C@@H]5CC[C@]43C)[C@@H]12	94.8% (inactive)
Cc1ccnc2c(OCc3ccccc3)cccc12	105% (inactive)
C=CC(=O)N[C@H](Cc1ccc(-c2cc(Cl)cc(Cl)c2)cc1)[C@H](O)[C@@H](O)C(=O)O	59.1% (inactive)
C=COCCCCCCCCCCCCCCCCCC	97.5% (inactive)
COc1cc2ncnc(Nc3ccc(Oc4ccnc(C)c4)c(C)c3)c2cc1NC(=O)CC1CCSS1 (centres undefined)	-57.6% (active)
CN1CCN(c2nc(-c3csc(-c4cccs4)n3)cc3ccccc23)CC1	70.7% (inactive)
O=C(O[C@@H]1Cc2c(O)cc(O)cc2O[C@@H]1c1cc(O)c(O)c(O)c1)c1cc(O)c2c(c1)OCO2	83.3% (inactive)
C/C(Cc1ccc(Cl)cc1)=C(/c1ccc(Cl)cc1)c1ccc(OCCN2CCCC2)cc1	73.7% (inactive)
Cc1cc(N(CCCNc2ccnc3cc(Cl)ccc23)Cc2ccco2)nc(N2CCOCC2)n1	90.5% (inactive)
Cc1ccccc1-c1nc(C(Cl)Cl)nc2cc(-c3ccccc3)nn12	82.8% (inactive)
O=C1/C(=C\C(Cl)=C/c2ccc([N+](=O)[O-])cc2)SC(=S)N1CCc1ccc(O)cc1	0.0131% (active)
Brc1ccc2c(c1)c(-c1nc(-c3c[nH]c4ncccc34)cs1)cn2CCCN1CCCCC1	-3.42% (active)
Cn1c(/C(C#N)=C/c2ccc3ccccc3c2)cc2ccccc21	27.1% (inactive)

SMILES	growth
CN(CSc1ccc(Cl)cc1)c1ccc(CSc2ccc(Cl)cc2)cc1	32% (inactive)
CCNCCCn1c2c(c3ccc([N+](=O)[O-])cc3c1=O)C(=O)c1cc(OC)cnc1-2	-16.1% (active)
CC1(C)NC2=C(C(Nc3cccnc3)N1)C(c1ccc([N+](=O)[O-])cc1)C(C(=O)c1ccc(N=[N+]=[N-])cc1)O2 (centres undefined)	96.7% (inactive)
COc1ccc(C2C(C#N)=C(N)Oc3c2sc2c(F)cccc32)cc1 (centres undefined)	6.47% (active)
COc1cc(-c2cc3ncccc3c3[nH]c(=O)c4cccnc4c23)cc(OC)c1OC	34.3% (inactive)
CCCCC/C(=C\c1ccccc1)C1OC(C)C(C)O1 (centres undefined)	68.5% (inactive)
COc1ccc2c(c1)c(-c1nc(-c3c[nH]c4ncccc34)cs1)cn2CCNC(=O)OC(C)(C)C	61% (inactive)
COc1cc(/C=C/c2cc(/C=C/c3ccc(O)c(OC)c3)n(-c3ccccc3)c(=O)n2)ccc1O	68.2% (inactive)
CCN1CCN(C(=O)[C@]23CC[C@@H](C)[C@H](C)[C@H]2C2=CC[C@@H]4[C@@]5(C)C/C(=C/c6cccc(OC)c6OC)C(=O)C(C)(C)[C@@H]5CC[C@@]4(C)[C@]2(C)CC3)CC1	52.9% (inactive)
COc1cc2c(cc1-c1c(C)noc1C)ncc1nc(C3CCCCC3)n([C@@H](C)COC(F)F)c12	26.2% (inactive)
CC(=O)OC[C@]12CC[C@@H](/C(C)=N/O)[C@@H]1[C@H]1CC[C@@H]3[C@@]4(C)CCCNC(C)(C)[C@@H]4CC[C@@]3(C)[C@]1(C)CC2	83.8% (inactive)
Brc1cnc2[nH]cc(-c3nnc(-c4ccccc4)o3)c2c1	76.7% (inactive)
COc1ccc2[nH]c(-c3ccc(Cl)cc3)cc(=O)c2c1	86.7% (inactive)
CCN1CCN(C(=O)[C@]23CCC(C)(C)C[C@@H]2C2=CC[C@@H]4[C@@]5(C)C/C(=C/c6ccncc6)C(=O)C(C)(C)[C@@H]5CC[C@@]4(C)[C@]2(C)CC3)CC1	-59% (active)
COc1ccc(/C=C(\C#N)c2cc3ccccc3n2S(C)(=O)=O)cc1	73.5% (inactive)
Cc1ccc(S(=O)(=O)Nc2ccc(-c3cc(-c4cccc(F)c4)c(C#N)c(=O)[nH]3)cc2)cc1	87.2% (inactive)
N#CC1=C(N)Oc2c(c(N)nn2-c2ccccc2)C1c1ccc(Cl)cc1 (centres undefined)	87.6% (inactive)
C=C(C)[C@@H]1CC[C@]2(CN)CC[C@]3(C)[C@H](CC[C@@H]4[C@@]5(C)CCC(=O)NC(C)(C)[C@@H]5CC[C@]43C)[C@@H]12	88% (inactive)
CC1(C)[C@@H](O)CC[C@]2(C)[C@H]3CC[C@@H]4[C@H]5[C@H](C(=O)/C=C/c6ccc(C(F)(F)F)cc6)CC[C@]5(CO)CC[C@@]4(C)[C@]3(C)CC[C@@H]12	60.6% (inactive)
